Results filed as inconclusive are left out. Calls of active or inactive are those of the source. Calls follow the shape of the dose curve; as a rule, active = well fitted inhibition curve with a large enough effect; inconclusive = small, poorly fitted or top-dose-only effect; inactive = no such curve, though single readings can be large or run the other way.
test system: Zika virus NS2B-NS3 protease (linked construct); experiment: Primary screen NINDS Rhodamine qHTS for Zika virus inhibitors (AID 1347160); details: purified NS2B-NS3 protease, Rhodamine110 substrate fluorescence; series mostly up to 57.1 µM; activity change, negative = inhibition: at the top concentration; also: nearly all actives have a fitted effect of over 55% in size
In short: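 Percent inhibition, normalized to uninhibited and enzyme-free controls, is fitted to a 4-parameter Hill equation. Fluorescence change comes from a 15-min cleavage of 1.5 microM bis-peptide Rhodamine110 substrate by 25 nM linked NS2B-NS3 at room temperature.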
% is scaled to controls: 0 for no effect and ±100 for the full control effect; potency is read from the fitted curve at half-maximal effect.

| SMILES | activity change, negative = inhibition | Potency | outcome |
| --- | --- | --- | --- |
| CCC(C)/C=C(C)/C=C/C1=CC2=C(Cl)C(=O)C(C)(OC(C)=O)C(=O)C2=CN1C1CCCCN(C(CCC(N)=O)C(=O)O)C1=O (configuration not stated) | -18.7% [at 15.1 µM] (inactive) | – | – |
| C[C@@H]1O[C@@H](O[C@H]2[C@H](O[C@H]3[C@H](O[C@H]4CC[C@@]5(C)C(CC[C@]6(C)C5CC=C5[C@@H]7CC(C)(C(=O)O)C[C@@H](O)[C@]7(C)CC[C@]56C)[C@@]4(C)CO)O[C@H](C(=O)O)[C@@H](O)[C@@H]3O)O[C@H](CO)[C@H](O)[C@@H]2O)[C@H](O)[C@H](O)[C@H]1O (some centres not stated) | -7.56% [at 15.1 µM] (inactive) | – | – |
| CC1(C)O[C@@]2(C)CC[C@@H]1C[C@@H]2OC1OC(CO)C(O)C(O)C1O (some centres not stated) | – | 11.2 µM (active) | – |
| CC1CCC2(C)C(CC(O)C(O)C23CO3)C1(C)CCC1=CC(O)OC1=O (configuration not stated) | – | – | inactive [at 33.1 µM] |
| C/C=C(\C)C(=O)O[C@H]1[C@H](O)[C@]2(COC(C)=O)[C@H](O)C[C@]3(C)C(=CCC4[C@@]5(C)CC[C@H](O[C@@H]6O[C@H](C(=O)O)[C@@H](O[C@@H]7O[C@H](CO)[C@@H](O)[C@H](O)[C@H]7O)[C@H](O)[C@H]6O[C@@H]6O[C@H](CO)[C@@H](O)[C@H](O)[C@H]6O)[C@](C)(CO)C5CC[C@]43C)[C@@H]2CC1(C)C (some centres not stated) | – | – | inactive [at 15.1 µM] |
| CC(=O)N[C@H]1[C@H](O[C@H]2CC[C@@]3(C)C(CC[C@]4(C)C3CC=C3C5CC(C)(C)CC[C@]5(C(=O)O)[C@H](O[C@@H]5O[C@H](CO)[C@@H](O)[C@H](O)[C@H]5O)C[C@]34C)C2(C)C)O[C@H](CO[C@@H]2OC[C@H](O)[C@H](O)[C@H]2O[C@@H]2OC[C@@H](O)[C@H](O)[C@H]2O)[C@@H](O)[C@@H]1O (some centres not stated) | -1.46% [at 15.1 µM] (inactive) | – | – |
| C[C@@H]1O[C@@H](O[C@H]2[C@H](O)[C@@H](C(=O)O)O[C@@H](O[C@H]3CC[C@@]4(C)C(CC[C@]5(C)C4CC=C4C6CC(C)(C)CC[C@]6(C(=O)O)CC[C@]45C)C3(C)C)[C@@H]2O[C@@H]2O[C@H](CO)[C@@H](O)[C@H](O)[C@H]2O)[C@H](O)[C@H](O)[C@H]1O (some centres not stated) | -24.1% [at 15.1 µM] (inactive) | – | – |
| CC(C)C1=CC2=CCC3[C@](C)(CCC[C@@]3(C)C(=O)O)C2CC1=O (some centres not stated) | -12.3% [at 33.1 µM] (inactive) | – | – |
| C[C@]1(O)CC[C@@H]2C(C(=O)O)=CO[C@@H](O[C@@H]3O[C@H](COC(=O)c4ccc(O)cc4)[C@@H](O)[C@H](O)[C@H]3O)[C@@H]21 | -24% [at 33.1 µM] (inactive) | – | – |
| C[C@]12C=CC(=O)C=C1CC[C@@H]1[C@@H]2[C@@H](O)C[C@@]2(C)[C@H]1CC[C@]2(O)C(=O)COC(=O)CCC(=O)O | 16.3% (inactive) | – | – |
| COC(=O)c1ccc(O[C@@H]2O[C@H](CO)[C@@H](O)[C@H](O)[C@H]2O)c(OC)c1 | -16.3% [at 33.1 µM] (inactive) | – | – |
| CC1CCCC2OC2C(=O)c2c(O)cc(O)cc2CC(=O)O1 (configuration not stated) | – | – | inactive |
| CC(C)c1ccc(CC(=O)N2CCC[C@@H](c3cccc(OC(C)(C)C(=O)O)c3)C2)cc1 | -24.2% (inactive) | – | – |
| C/C=C(\C)C(=O)O[C@H]1[C@@H](O[C@]2(COC(=O)CC(C)C)O[C@H](COC(=O)C(C)C)[C@@H](OC(C)=O)[C@@H]2O)O[C@H](COC(C)=O)[C@@H](O)[C@@H]1O | -18.2% [at 15.1 µM] (inactive) | – | – |
| O=C(O)CCc1cccc(O[C@@H]2O[C@H](CO)[C@@H](O)[C@H](O)[C@H]2O)c1O | – | – | inactive [at 33.1 µM] |
| COC(=O)C1C(c2ccc(O)cc2)C(C(=O)OC)C1c1ccc(O)cc1 (configuration not stated) | -19.8% [at 33.1 µM] (inactive) | – | – |
| C/C(=C\CO)CC/C=C(\C)C(=O)O[C@H]1[C@H](OC2OC=C(C(=O)O)C3CCC(C)(O)C23)O[C@H](CO)[C@@H](O)[C@@H]1O (some centres not stated) | -17.3% [at 33.1 µM] (inactive) | – | – |
| CCNC(=O)[C@@H]1CCCN1C(=O)[C@H](CCCN=C(N)N)NC(=O)[C@H](CC(C)C)NC(=O)[C@@H](C)NC(=O)[C@H](Cc1ccc(O)cc1)NC(=O)[C@H](CO)NC(=O)[C@H](Cc1c[nH]c2ccccc12)NC(=O)[C@H](Cc1cnc[nH]1)NC(=O)[C@@H]1CCC(=O)N1 | 16% [at 33.1 µM] (inactive) | – | – |
| COC(=O)CC[C@@H](C)[C@H]1CC[C@H]2[C@@H]3CC(=O)[C@H]4C[C@H](OC(C)=O)CC[C@]4(C)[C@H]3CC[C@]12C | – | – | inactive |
| CC(=O)Oc1cc2c(s1)CCN([C@H](C(=O)C1CC1)c1ccccc1F)C2 | 15.8% (inactive) | – | – |
| COC1CCCC/C(C)=C/C2C=C(C)C(C)C3C(CC(C)C)NC(=O)C23C(=O)C1 (configuration not stated) | -8.97% [at 33.1 µM] (inactive) | – | – |
| O=C(/C=C/c1ccc(O)cc1)OCC1=C[C@@H](O)[C@@H]2C=CO[C@@H](O[C@@H]3O[C@H](CO)[C@@H](O)[C@H](O)[C@H]3O)[C@H]12 | -21.2% [at 33.1 µM] (inactive) | – | – |

From PubChem BioAssay (NCATS)
